Compounds without any hit were thinned out: in the full panel of roughly 79,000, 15% have a hit. Values without a mark were called inactive. Calls of active or inactive are those of the source. Cut-off read from the data, not from the text of the source: active = growth inhibition above about 70%; inactive = the rest.

Test [1] in a line: NCI Yeast Anticancer Drug Screen. Data for the rad50 strain (AID 155).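 Note: 0% = growth of vehicle-only cultures of the same strain.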 As to conditions: S. cerevisiae rad50 strain growth inhibition; at 50.0 µM; stronger effect = higher value. The method, boiled down: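 Cells are treated with compound, grown, and their growth is then scored against vehicle-only cultures of the same repair-deficient yeast strain.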
A short description of test [2]: NCI Yeast Anticancer Drug Screen. Data for the mec2-1 strain (AID 157). As to conditions: S. cerevisiae mec2-1 strain, at 50.0 µM, stronger effect = higher value. The method, boiled down:
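Growth inhibition is read against vehicle-treated controls after compound exposure of the mec2-1 yeast strain, which is defective in DNA damage repair or cell cycle control.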

The nature of test [3]: NCI Yeast Anticancer Drug Screen. Data for the sgs1 mgt1 strain (AID 161).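 Note: 0% = growth of cultures given vehicle only.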 As to conditions: S. cerevisiae sgs1 mgt1 strain, at 50.0 µM, stronger effect = higher value. The method, boiled down:
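Compounds are added to genetically altered yeast, and growth is compared with cultures given vehicle alone to give percent inhibition.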

The nature of test [4]: NCI Yeast Anticancer Drug Screen. Data for the cln2 rad14 strain (AID 165).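 Note: 0% = growth equal to vehicle treated cultures.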 As to conditions: S. cerevisiae cln2 rad14 strain, at 50.0 µM, stronger effect = higher value. The method, boiled down: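 Growth inhibition, relative to vehicle-treated controls, is the read-out. The test organism is a yeast strain with defined genetic alterations, cln2 rad14.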
A short description of test [5]: NCI Yeast Anticancer Drug Screen. Data for the bub3 strain (AID 167). As to conditions: S. cerevisiae bub3 mutant strain, at 50.0 µM, stronger effect = higher value. The method, boiled down:
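Part of a panel of yeast mutants defective in DNA damage repair or cell cycle regulation. Each strain is grown with compound, and inhibition is calculated relative to solvent-treated cultures.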

Test [6] is described as follows: NCI Yeast Anticancer Drug Screen. Data for the mlh1 rad18 strain (AID 175). As to conditions: S. cerevisiae mlh1 rad18 strain growth inhibition; at 50.0 µM; stronger effect = higher value. The method, boiled down:
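Cells of a genetically altered yeast strain, deficient in DNA damage repair, were treated with compound. Their growth was then compared with that of vehicle-treated cultures to give inhibition.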

As for `COn1c(-c2ccccc2)nc2c1C(=O)N(C)CN2C`, the growth inhibition in test [1] was -14.2%; in test [2], 1.7%; in test [3] it was 7.3%; in test [4], -47.8%; in test [5] it was -6.9%; in test [6], 5.4%.
Turning to `CCCC(O)(Cc1ccccc1)c1ccccc1` (stereo unspecified), the growth inhibition in test [1] was -39%; in test [2], -25.5%; in test [3] it was -15.2%; in test [4], -3.45%; in test [5], -15.2%; in test [6] it was -14%.
Take `N#Cc1ccc(Oc2ccc(C#N)cc2)cc1`: the growth inhibition in test [1] was 12.2%; in test [2], -19.6%; in test [3], -8.45%; in test [4], 18.4%; in test [5], -0.4%; in test [6], -1.1%.
In the case of `CCCCCCCCCCCCCCCO`, the growth inhibition in test [1] is 0.45%; in test [2], -20.4%; in test [3], -2.45%; in test [4] it was -7.35%; in test [5], -7.25%; in test [6], 8.4%.
In the case of `N#C/C(N)=C(\C#N)NC=NCc1ccccc1`, the growth inhibition in test [1] is -10.8%; in test [2], -18.6%; in test [3], 20.2%; in test [4], 2.3%; in test [5] it was 26.3%; in test [6] it was -21.1%.
As for `Cc1c2c(n3c(nc4ccccc43)c1C#N)SCC2`, the growth inhibition was -51.3% in test [1]; -49.3% in test [2]; -44.5% in test [3]; -8.5% in test [4]; -22% in test [5]; -17.5% in test [6].
For the compound `CCOc1ccc2nc(/C=C/c3ccccc3)ccc2c1`, the growth inhibition in test [1] was 13.9%; in test [2] it was -3.65%; in test [3], 13.8%; in test [4], -3.75%; in test [5] it was 9.85%; in test [6] it was 14.8%.
Consider `Oc1[nH]c2ccccc2c1N=NC(=S)Nc1ccccc1Cl`, for which the growth inhibition is -8.2% in test [1]; -2.3% in test [2]; 46.5% in test [3]; 36.2% in test [4]; 21.8% in test [5]; 26.2% in test [6].
In the case of `CC12CCC(=O)[C@@]1(C)CCCC2O` (stereo partly specified), the growth inhibition is -34.2% in test [1]; -34.4% in test [2]; -12.8% in test [3]; -34.6% in test [4]; -26.8% in test [5]; -32.2% in test [6].
As to `C[n+]1ccccc1/C=C/c1ccc2c(c1)OCO2`, the growth inhibition in test [1] is 18.3%; in test [2], 5.9%; in test [3], 22.5%; in test [4], -0.45%; in test [5], 29.9%; in test [6], 6.6%.
As to `CC12CCC3c4ccc(OC(=O)c5ccccc5)cc4CCC3C1CC(O)C2` (stereo unspecified), the growth inhibition in test [1] was -5.5%; in test [2], 38.1%; in test [3] it was 50.2%; in test [4], 42.7%; in test [5], 69.6%; in test [6], 11.9%.
`[Br][Pt+2][Br].[NH-]c1cccc(F)c1.[NH-]c1cccc(F)c1`: the growth inhibition in test [1] was 50.9%; in test [2], 11.4%; in test [3], 39.4%; in test [4] it was 6.4%; in test [5], 5.65%; in test [6] it was 46.3%.
For `O=C(O)CC(=O)C(C(=O)O)C(CCc1ccccc1)C(C(=O)O)C(=O)CC(=O)O` (stereo unspecified), the growth inhibition in test [1] was -21.2%; in test [2], -13.6%; in test [3], -19.7%; in test [4], 10.2%; in test [5], -2.75%; in test [6], -11.4%.
On to `CN(C)C(=S)/N=C(\N)N(C)C`, for which the growth inhibition is 4.2% in test [1]; -8.55% in test [2]; -3.8% in test [3]; -0.45% in test [4]; 1.7% in test [5]; 15.6% in test [6].
For `CC(C)(C)c1cc(-c2cc(C(C)(C)C)nc(N)n2)nc(N)n1`, the growth inhibition in test [1] is -4.9%; in test [2], -14.1%; in test [3], -14%; in test [4], -18.7%; in test [5], -35.3%; in test [6], -16.4%.
On to `CCCCCC(=O)OC[n+]1ccc2c(C)c3[nH]c4ccc(OC)cc4c3c(C)c2c1`, for which the growth inhibition is 87.8% (active) in test [1]; 91.8% (active) in test [2]; 90.2% (active) in test [3]; 89.3% (active) in test [4]; 87.1% (active) in test [5]; 91.5% (active) in test [6].
For the compound `O=C(c1ccccc1)c1ccccc1`, the growth inhibition in test [1] was 23.9%; in test [2], 2.35%; in test [3] it was -13.2%; in test [4] it was -16.8%; in test [5], 14.3%; in test [6], 14.1%.
`C=CCOCn1ccc(N)nc1=O`: the growth inhibition was -3.3% in test [1]; -0.55% in test [2]; 1.8% in test [3]; 7% in test [4]; -6.05% in test [5]; -2.95% in test [6].
With `O=C(NC1CCCCC1)N(C1CCCCC1)C1CCCCC1`, the growth inhibition in test [1] was 7.65%; in test [2], 9.95%; in test [3] it was -2.05%; in test [4], 2.85%; in test [5] it was 23.9%; in test [6], 1.85%.
In the case of `CC(C)(C)N1CCC(=O)C1=O`, the growth inhibition is 23.8% in test [1]; 22.9% in test [2]; 1.85% in test [3]; 7.85% in test [4]; 5.85% in test [5]; 17.8% in test [6].
As to `O=c1c(SCc2ccc(Cl)cc2)c(SCc2ccc(Cl)cc2)cnn1-c1ccccc1`, the growth inhibition was -5.7% in test [1]; -17.2% in test [2]; 19.2% in test [3]; 6.65% in test [4]; -6.6% in test [5]; 13.1% in test [6].
